7 molecules from PubChem BioAssay (NCI) can be followed below.

Test systems include NCI-H23 lung; NCI-H226 lung; NCI-H322M lung; HOP-62 NSCLC; NCI-H460 lung; HOP-92 NSCLC; NCI-H522 lung; A549/ATCC NSCLC; 786-0 renal; COLO 205 colon; DU-145 prostate; K-562 leukemia; MALME-3M melanoma; MDA-MB-231 breast; RXF 393 renal; SF-268 CNS; SF-295 CNS; SF-539 CNS; UACC-257 melanoma; M14 melanoma.
Holding throughout (test): NCI-60 one-dose screen, 48 h (100 = growth as untreated, 0 = no growth, -100 = all killed)
Holding throughout (conditions): 10 µM unless noted

Compounds without any hit were thinned out: in the full panel of roughly 83,000, 20% have a hit.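 Results are percent growth after 48 hours of single-concentration exposure. 100 means growth as in untreated cells, lower positive values show inhibition; negative values down to -100 show cell death.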 Values without a mark were called inactive. The source made the active and inactive calls. Rule for the calls: active = growth percent below 10; inactive = the rest.

With `O=C(/C=C/c1ccco1)Nc1ncc(Cc2ccc(F)cc2)s1`, the growth with NCI-H23 lung is 23.4%; with NCI-H226 lung, 51.8%; with NCI-H322M lung, 47.2%; with HOP-62 NSCLC, 25.8%; with NCI-H460 lung, 6.54% (active); in the test with HOP-92 NSCLC, 90.5%. The growth with NCI-H522 lung was -2.92% (active); in the test with A549/ATCC NSCLC, 23.9%; in the test on 786-0 renal, 38.4%; in the test on COLO 205 colon, 4.77% (active); with DU-145 prostate it was 19%; in the test on K-562 leukemia it was 10.8%. The growth in the test with MALME-3M melanoma was 59%; with MDA-MB-231 breast it was 45.5%; with RXF 393 renal, 12.7%; with SF-268 CNS, 54.9%; with SF-295 CNS it was 11.7%; with SF-539 CNS, -21.3% (active). The growth was 45.2% in the test on UACC-257 melanoma and 16.7% in the test on M14 melanoma.

As to `O=C1c2ccccc2-c2c1c1ccncc1c(=O)n2CCCn1ccnc1`, the growth in the test with NCI-H23 lung was 51.8%; in the test with NCI-H226 lung it was 54.4%; in the test with NCI-H322M lung, 83.8%; in the test with HOP-62 NSCLC, 39.9%; in the test on NCI-H460 lung it was 21.8%; with HOP-92 NSCLC it was 78.5%. Besides, the growth in the test on NCI-H522 lung was 29.6%; in the test on A549/ATCC NSCLC, 56.3%; in the test on 786-0 renal, 55.4%; with COLO 205 colon it was 56.4%; in the test on DU-145 prostate it was 58.6%; in the test on K-562 leukemia, 20.5%. Also, the growth was 98% in the test on MALME-3M melanoma; 73.8% with MDA-MB-231 breast; 55.6% with RXF 393 renal; 38.7% with SF-268 CNS; 56.2% in the test on SF-295 CNS; 31.6% in the test on SF-539 CNS. Further, the values for the growth in the test with UACC-257 melanoma and in the test on M14 melanoma were 93.5% and 63.3%, respectively.

Take `Oc1cccc2c1NCCC2`: the growth in the test with NCI-H23 lung is 13.6%; in the test on NCI-H226 lung it was 32.8%; with NCI-H322M lung, 38.3%; in the test on HOP-62 NSCLC, 25.1%; in the test on NCI-H460 lung it was 5.35% (active); in the test with HOP-92 NSCLC, -16.6% (active). Besides, the growth in the test with NCI-H522 lung is -2.3% (active); in the test with A549/ATCC NSCLC, 12.9%; with 786-0 renal, 26.6%; in the test with COLO 205 colon, 38.6%; in the test with DU-145 prostate it was 34.8%; in the test with K-562 leukemia it was 13.5%. Further, the growth is -0.428% (active) in the test on MALME-3M melanoma; 6.35% (active) in the test on MDA-MB-231 breast; 43.9% in the test on RXF 393 renal; 35.3% in the test with SF-268 CNS; 0.338% (active) in the test with SF-295 CNS; 26.4% in the test on SF-539 CNS. The growth in the test with UACC-257 melanoma was 12.4%; with M14 melanoma it was 31.4%.

As to `Cc1cc(C(=O)Nc2cc(Nc3ncccc3-c3ncnc4nc[nH]c34)ccc2F)cc(C(C)(C)C#N)c1`, the growth was 19.1% in the test with NCI-H23 lung; 39.9% in the test on NCI-H226 lung; 56.6% in the test with NCI-H322M lung; 48.5% with HOP-62 NSCLC; 33.4% with NCI-H460 lung; -13.4% (active) with HOP-92 NSCLC. In addition, the growth in the test on NCI-H522 lung was 53.7%; in the test with A549/ATCC NSCLC, 48.7%; with 786-0 renal it was 63.5%; in the test on COLO 205 colon, 13.3%; in the test with DU-145 prostate it was 60%; with K-562 leukemia it was 6.28% (active). Besides, the growth is 12.9% in the test with MALME-3M melanoma; 17% in the test with MDA-MB-231 breast; 88.5% in the test on RXF 393 renal; 64.7% with SF-268 CNS; 68.6% with SF-295 CNS; 33.9% with SF-539 CNS. The figures for the growth in the test on UACC-257 melanoma and with M14 melanoma were 24.5% and 5.3% (active), respectively.

Turning to `CCOC(=O)c1c(C)c2c(n1Cc1ccccc1)CSc1cc(C#N)c(=O)[nH]c1-2`, the growth in the test with NCI-H23 lung is 72.6% [100 µM]; in the test on NCI-H226 lung, 89.6% [100 µM]; in the test on NCI-H322M lung, 78.6% [100 µM]; with HOP-62 NSCLC it was 58.7% [100 µM]; in the test with NCI-H460 lung, 67% [100 µM]; with HOP-92 NSCLC, -18.5% [100 µM] (active). For the same molecule, the growth with NCI-H522 lung is 87% [100 µM]; in the test on A549/ATCC NSCLC, 75.1% [100 µM]; in the test on 786-0 renal, 19.8% [100 µM]; in the test on COLO 205 colon, 60.4% [100 µM]; with DU-145 prostate it was 83.9% [100 µM]; in the test with K-562 leukemia it was 75.5% [100 µM]. Further, the growth is 55% [100 µM] in the test with MALME-3M melanoma; 54.8% [100 µM] with MDA-MB-231 breast; 26.6% [100 µM] in the test with RXF 393 renal; 67.5% [100 µM] with SF-268 CNS; 43.6% [100 µM] in the test on SF-295 CNS; 52.6% [100 µM] in the test on SF-539 CNS. In addition, the growth was 121% [100 µM] with UACC-257 melanoma and 90.4% [100 µM] with M14 melanoma.

On to `O=C(Nc1cccc(Cl)c1)Oc1c(Cl)c(Cl)c(Cl)c(Cl)c1Cl`, for which the growth in the test with NCI-H23 lung is 88.1%; with NCI-H226 lung it was 83.8%; in the test on NCI-H322M lung, 109%; in the test on HOP-62 NSCLC, 81.7%; in the test on NCI-H460 lung, 101%; in the test with HOP-92 NSCLC, 58.7%. The growth is 83.9% with NCI-H522 lung; 96.8% in the test with A549/ATCC NSCLC; 97.9% in the test on 786-0 renal; 101% in the test on COLO 205 colon; 95.6% in the test with DU-145 prostate; 98.6% with K-562 leukemia. Further, the growth is 101% in the test with MALME-3M melanoma; 94.3% in the test with MDA-MB-231 breast; 117% in the test with RXF 393 renal; 95.9% in the test with SF-268 CNS; 90% in the test with SF-295 CNS; 95.3% with SF-539 CNS. For the same molecule, the growth in the test on UACC-257 melanoma was 110%; in the test on M14 melanoma, 97.3%.

As for `C=C(c1ccc(C(=O)O)c(F)c1)c1cc2c(cc1C)C(C)(C)C=CC2(C)C`, the growth with NCI-H23 lung was 76.2%; in the test on NCI-H226 lung it was 65.5%; in the test with NCI-H322M lung it was 90.7%; in the test on HOP-62 NSCLC, 70%; in the test with NCI-H460 lung it was 82.1%; in the test with HOP-92 NSCLC it was 62.4%. Besides, the growth in the test with NCI-H522 lung was 61.5%; in the test with A549/ATCC NSCLC, 38.1%; in the test on 786-0 renal, 89.2%; with COLO 205 colon, 107%; in the test on DU-145 prostate it was 94.7%; in the test with K-562 leukemia, 73.9%. The growth is 54.4% with MALME-3M melanoma; 88% in the test with MDA-MB-231 breast; 96.9% with RXF 393 renal; 74.3% in the test on SF-268 CNS; 66.5% in the test on SF-295 CNS; 72.2% in the test with SF-539 CNS. Also, the growth with UACC-257 melanoma is 80.5%; in the test with M14 melanoma, 91.1%.
